In PubChem BioAssay (Tox21) one finds Potency and outcome data, which are given here for 16 compounds.

Each structure is given as a SMILES string. Calls of active or inactive are those of the source. Unless noted, calls come from the whole dose curve; as a rule, active = well fitted curve in the direction sought with a large enough effect in the repeat runs; inconclusive = weak or mixed curves; inactive = no such curve, though single readings can be large; an effect the other way counts as inactive or inconclusive.

The nature of experiment [1]: qHTS assay to identify small molecule antagonists of the glucocorticoid receptor (GR) signaling pathway - cell viability counter screen (AID 720693). Note: nearly all actives have a fitted effect of over 55% in size. Note: potency is the fitted concentration of half-maximal effect.
A short description of experiment [2]: qHTS assay for identifying genotoxic compounds that show differential cytotoxicity against isogenic chicken DT40 cell lines with known DNA damage response pathways - Rad54/Ku70 mutant cell line (AID 743015). Note: nearly all actives have a fitted effect of over 60% in size. Note: potency is the fitted concentration of half-maximal effect. For orientation: Quantitative high-throughput screening tests each substance at several concentrations.
Experiment [3] in a line: qHTS assay to identify small molecule antagonists of the androgen receptor (AR) signaling pathway using the MDA cell line - cell viability counter screen (AID 743041; note: nearly all actives have a fitted effect of over 45% in size; note: potency is the fitted concentration of half-maximal effect). In a few lines: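 Compound exposure lasted 16 h at 37C in MDA-kb2 AR-luc cells stimulated with R1881. Protease-based CellTiter-Fluor reagent was applied for the final 30 min and fluorescence measured.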
For experiment [4], the system named is thyroid hormone receptor (rat, GH3 cells). Kind of experiment: qHTS assay to identify small molecule agonists of the thyroid receptor (TR) signaling pathway (AID 743066; calls by dose curve).
Experiment [5] in a line: qHTS assay to identify small molecule antagonists of the estrogen receptor alpha (ER-alpha) signaling pathway - cell viability counter screen (AID 743074; calls by dose curve; note: nearly all actives have a fitted effect of over 45% in size; note: potency is the fitted concentration of half-maximal effect).
Experiment [6] is described as follows: qHTS assay to identify small molecule antagonists of the estrogen receptor alpha (ER-alpha) signaling pathway using the BG1 cell line - cell viability counter screen (AID 743081).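 Note: compound given together with 17beta-estradiol as the ER stimulus; nearly all actives have a fitted effect of over 45% in size.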
A further experiment concerns the target Aromatase (Homo sapiens) (UniProt P11511). The experiment can be described thus: qHTS assay to identify aromatase inhibitors (AID 743083). Note: nearly all actives have a fitted effect of over 55% in size. Note: potency is the fitted concentration of half-maximal effect.
A short description of experiment [7]: qHTS assay for identifying genotoxic compounds that show differential cytotoxicity against isogenic chicken DT40 cell lines with known DNA damage response pathways - wild type cell line (AID 743012). Note: potency is the fitted concentration of half-maximal effect; nearly all actives have a fitted effect of over 60% in size. In a few lines: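 Viability of DNA repair-proficient chicken DT40 cells was assessed by CellTiter-Glo luminescence following 40 h compound exposure at 37 C/5% CO2.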

Experiment [8] in a line: qHTS assay for identifying genotoxic compounds that show differential cytotoxicity against isogenic chicken DT40 cell lines with known DNA damage response pathways - Rev3 mutant cell line (AID 743014). Note: nearly all actives have a fitted effect of over 55% in size. Note: potency is the fitted concentration of half-maximal effect.
Experiment [9] is described as follows: qHTS assay to identify small molecule antagonists of the androgen receptor (AR) signaling pathway - cell viability counter screen (AID 743033; note: nearly all actives have a fitted effect of over 45% in size; note: potency is the fitted concentration of half-maximal effect).
Experiment [10] concerns the target Androgen receptor (Homo sapiens) (UniProt P10275). Kind of experiment: qHTS assay to identify small molecule agonists of the androgen receptor (AR) signaling pathway using the MDA cell line (AID 743040; note: nearly all actives have a fitted effect of over 20% in size). In a few lines:
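Testing was done with the MDA-kb2 AR-luc line, a human breast carcinoma stably transfected with MMTV-luciferase containing AR and GR response elements. Cells were exposed 16 h at 37C before ONE-Glo luminescence detection.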

Experiment [11] shares this target. The experiment can be described thus: qHTS assay to identify small molecule antagonists of the androgen receptor (AR) signaling pathway using the MDA cell line (AID 743042; note: nearly all actives have a fitted effect of over 55% in size; note: potency is the fitted concentration of half-maximal effect). An outline of the steps:
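MDA-kb2 breast carcinoma cells carrying MMTV-luciferase (AR/GR responsive) were co-treated with compounds and the agonist R1881 for 16 h at 37C. Inhibition read as ONE-Glo luminescence; CellTiter-Fluor fluorescence measured in parallel for cytotoxicity.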

A short description of experiment [12]: qHTS assay to identify small molecule antagonists of the thyroid receptor (TR) signaling pathway - cell viability counter screen (AID 743064). Note: nearly all actives have a fitted effect of over 50% in size. Note: potency is the fitted concentration of half-maximal effect. In a few lines: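 CellTiter-Fluor readout, 30 min at 37 °C/5% CO2, following 23.5 h incubation of GH3.TRE-Luc cells with test compound and 1 nM T3 (final).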
Experiment [13] can be described thus: qHTS assay to identify small molecule antagonists of the thyroid receptor (TR) signaling pathway (AID 743065). Note: nearly all actives have a fitted effect of over 55% in size. Note: potency is the fitted concentration of half-maximal effect. An outline of the steps:
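GH3.TRE-Luc rat pituitary cells (two TREs driving luciferase) were dosed with compound, then stimulated with 1 nM T3 (final) for 23.5 h at 37 C. ONE-Glo luminescence was the read-out, with CellTiter-Fluor fluorescence as the cytotoxicity counter-screen.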

Experiment [14] deals with Androgen receptor (Homo sapiens) (UniProt P10275). Kind of experiment: qHTS assay to identify small molecule antagonists of the androgen receptor (AR) signaling pathway (AID 743035; active = well fitted inhibition curve with a large enough effect in the signal ratio in the repeat runs, not every such curve was filed as active; inconclusive = weak or mixed curves, or effect the other way; inactive = no such curve, though single readings can be large or run the other way; the % refers to the signal ratio; note: potency is the fitted concentration of half-maximal effect). In a few lines:
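Reporter HEK293 cells were exposed to compounds and R1881 overnight (16 h, 37C); beta-lactamase activity was then quantified by FRET fluorescence.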

Experiment [15] concerns the target Estrogen receptor (Homo sapiens) (UniProt P03372). Kind of experiment: qHTS assay to identify small molecule antagonists of the estrogen receptor alpha (ER-alpha) signaling pathway (AID 743069; active = well fitted curve in the direction sought with a large enough effect in the signal ratio in the repeat runs, not every such curve was filed as active; inconclusive = weak or mixed curves, or effect the other way; inactive = no such curve, though single readings can be large or run the other way; the % refers to the signal ratio; note: potency is the fitted concentration of half-maximal effect). An outline of the steps: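 In this cell-based reporter format, GripTite HEK293 cells harbouring ER-alpha-UAS-bla were grown overnight with 2% charcoal-stripped FBS, dosed with DMSO-dissolved compounds, then challenged with 17beta-estradiol. After 18 hr at 37C, beta-lactamase activity was detected by FRET fluorescence.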

For experiment [16] the target is unchanged. The experiment can be described thus: qHTS assay to identify small molecule agonists of the estrogen receptor alpha (ER-alpha) signaling pathway (AID 743075; calls by dose curve).
Experiment [17] can be described thus: qHTS assay to identify small molecule antagonists of the estrogen receptor alpha (ER-alpha) signaling pathway using the BG1 cell line (AID 743080; calls by dose curve;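 note: BG1 cells stimulated with 17beta-estradiol alongside compound; nearly all actives have a fitted effect of over 25% in size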; note: potency is the fitted concentration of half-maximal effect). Particulars: BG1Luc4E2 ERE-luciferase antagonist mode, luminescence; activity change, negative = inhibition: at 70.3 µM (top of the series). An outline of the steps:
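BG1-Luc-4E2 cells (endogenous full-length ER-alpha, 4xERE luciferase) hormone-starved 5 days in charcoal-stripped FBS, plated 4,000/well for 24 h, then compound plus 17beta-estradiol for 21.5 h at 37 C; ONE-Glo luminescence read.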

The target in experiment [18] is Androgen receptor (Homo sapiens) (UniProt P10275). The experiment can be described thus: qHTS assay to identify small molecule agonists of the androgen receptor (AR) signaling pathway (AID 743036; active = well fitted activation curve with a large enough effect in the signal ratio in the repeat runs, with a control signal flat, not every such curve was filed as active; inconclusive = weak or mixed curves, or effect the other way; inactive = no such curve, though single readings can be large or run the other way; the % refers to the signal ratio). An outline of the steps:
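Following a 4 h settling period, AR-UAS-bla HEK293 cells were dosed with compounds for 16 h at 37C. A 2 h room-temperature incubation with LiveBLAzer B/G FRET substrate preceded the fluorescence measurement.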

The target of experiment [19] is Estrogen receptor (Homo sapiens) (UniProt P03372). The experiment can be described thus: qHTS assay to identify small molecule agonists of the estrogen receptor alpha (ER-alpha) signaling pathway using the BG1 cell line (AID 743079). Note: nearly all actives have a fitted effect of over 20% in size. Particulars: BG1Luc4E2 cells, ERE-luciferase agonist, 22 h; activation: at 70.3 µM (top of the series).
Sequence of Estrogen receptor (Homo sapiens) (P03372 whole entry, looked up): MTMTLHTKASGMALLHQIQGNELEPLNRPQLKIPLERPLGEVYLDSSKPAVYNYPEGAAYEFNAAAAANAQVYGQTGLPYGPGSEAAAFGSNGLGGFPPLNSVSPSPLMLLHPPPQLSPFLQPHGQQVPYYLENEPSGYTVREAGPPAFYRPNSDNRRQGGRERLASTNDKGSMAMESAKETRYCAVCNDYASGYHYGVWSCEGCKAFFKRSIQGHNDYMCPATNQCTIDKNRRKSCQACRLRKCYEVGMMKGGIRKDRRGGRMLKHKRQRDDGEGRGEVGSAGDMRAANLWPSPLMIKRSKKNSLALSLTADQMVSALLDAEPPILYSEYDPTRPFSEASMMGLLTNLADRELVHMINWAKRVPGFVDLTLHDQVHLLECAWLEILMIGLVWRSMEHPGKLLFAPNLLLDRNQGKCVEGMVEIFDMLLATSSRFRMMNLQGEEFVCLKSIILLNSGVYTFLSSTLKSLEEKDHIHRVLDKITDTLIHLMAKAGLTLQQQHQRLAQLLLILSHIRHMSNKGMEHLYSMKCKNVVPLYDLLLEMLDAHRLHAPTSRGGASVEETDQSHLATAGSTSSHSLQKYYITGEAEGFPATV

Sequence of Aromatase (Homo sapiens) (P11511 whole entry, looked up): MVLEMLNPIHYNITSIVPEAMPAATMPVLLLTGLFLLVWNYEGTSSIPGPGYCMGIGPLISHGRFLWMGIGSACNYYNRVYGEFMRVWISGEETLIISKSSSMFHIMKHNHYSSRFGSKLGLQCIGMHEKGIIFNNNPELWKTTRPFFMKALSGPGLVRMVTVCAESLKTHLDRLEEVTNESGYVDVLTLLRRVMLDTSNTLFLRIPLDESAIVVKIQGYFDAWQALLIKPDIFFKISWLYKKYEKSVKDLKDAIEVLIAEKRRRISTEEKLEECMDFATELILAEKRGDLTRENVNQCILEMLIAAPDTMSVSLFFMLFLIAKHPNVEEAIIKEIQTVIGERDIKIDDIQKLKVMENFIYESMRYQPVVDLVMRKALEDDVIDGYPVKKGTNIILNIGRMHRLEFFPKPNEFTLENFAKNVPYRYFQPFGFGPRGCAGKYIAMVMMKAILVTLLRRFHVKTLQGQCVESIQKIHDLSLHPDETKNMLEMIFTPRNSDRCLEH
Sequence of Androgen receptor (Homo sapiens) (P10275 whole entry, looked up): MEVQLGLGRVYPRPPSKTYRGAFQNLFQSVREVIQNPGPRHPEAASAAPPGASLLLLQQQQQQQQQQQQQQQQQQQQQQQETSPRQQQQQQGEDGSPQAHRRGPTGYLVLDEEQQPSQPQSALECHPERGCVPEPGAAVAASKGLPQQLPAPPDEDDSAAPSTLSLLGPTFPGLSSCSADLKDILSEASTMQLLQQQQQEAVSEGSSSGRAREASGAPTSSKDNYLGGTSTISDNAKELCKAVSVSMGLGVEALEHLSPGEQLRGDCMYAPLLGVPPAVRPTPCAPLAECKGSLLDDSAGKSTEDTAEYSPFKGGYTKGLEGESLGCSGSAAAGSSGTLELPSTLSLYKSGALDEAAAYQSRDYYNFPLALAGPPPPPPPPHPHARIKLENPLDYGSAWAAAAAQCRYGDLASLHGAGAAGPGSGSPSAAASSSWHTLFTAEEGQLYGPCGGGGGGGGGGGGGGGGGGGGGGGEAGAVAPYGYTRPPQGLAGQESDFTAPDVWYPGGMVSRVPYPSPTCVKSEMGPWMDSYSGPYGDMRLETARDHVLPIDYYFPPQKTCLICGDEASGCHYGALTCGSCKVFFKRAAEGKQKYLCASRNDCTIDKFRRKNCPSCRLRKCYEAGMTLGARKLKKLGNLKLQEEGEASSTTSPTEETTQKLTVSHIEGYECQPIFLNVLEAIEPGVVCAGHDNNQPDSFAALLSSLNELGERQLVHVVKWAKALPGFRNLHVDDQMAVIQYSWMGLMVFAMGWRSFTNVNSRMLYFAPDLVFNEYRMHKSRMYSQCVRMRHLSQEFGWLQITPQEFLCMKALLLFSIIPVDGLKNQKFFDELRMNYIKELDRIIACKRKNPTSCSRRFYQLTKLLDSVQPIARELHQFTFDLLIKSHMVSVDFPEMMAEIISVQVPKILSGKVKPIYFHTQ

Consider `C=CCCCCCCC=C`, for which the Potency result in experiment [1], in experiment [2], in experiment [3], in [4], in experiment [5] and in experiment [6] was “inactive” throughout. The Potency entry with Aromatase (Homo sapiens) was “inactive”.
On to `CCCOc1sc(C(=O)N2CCC(c3cc(CN)ccc3F)CC2)c(C)c1Br`, for which the Potency was 14.1 µM (active) in experiment [7]; 17.7 µM (active) in experiment [8]; 14.1 µM (active) in experiment [2]; 20 µM (active) in experiment [9]; 49.9 µM (active) in experiment [3]; 44.5 µM (active) in [11]. For the same compound, the Potency in experiment [12] is 6.28 µM (active); in experiment [13], 7.91 µM (active); in experiment [5] it was 44.9 µM (active); in the experiment with Aromatase (Homo sapiens) it was 25 µM (active). Also, the Potency result in [10] is “inactive”.
On to `CC1(C)C(=O)N(Br)C(=O)N1Br`, for which the Potency result in experiment [1], in experiment [9], in experiment [14], in [10], in [3] and in experiment [11] was “inactive” throughout. In addition, the Potency result (in experiment [12]; in experiment [13]; in [4]; in [5]; in experiment [6]; with Aromatase (Homo sapiens)) was “inactive” each time.
`C[C@@]12C(=O)OC(=O)[C@]1(C)C1CCC2O1`: the Potency in experiment [1] is 1.29 µM (active); in experiment [3], 3.35 µM (active); in experiment [12], 2.27 µM (active); in experiment [13] it was 2.02 µM (active); in [15] it was 4.06 µM [inconclusive] (active). Also, the Potency entry in experiment [8], in [2], in [4] and in [16] was “inactive” in each case.
Take `NC(=O)c1nc(-c2cccc(-c3cc(F)ccc3OCC(F)(F)C(F)(F)F)c2)n[nH]1`: the Potency in experiment [7] is 17.2 µM (active); in experiment [8] it was 24.3 µM (active); in [2], 13.7 µM (active); in experiment [9], 21.9 µM (active); in [14], 13.8 µM (active); in experiment [3] it was 61.1 µM (active). Moreover, the Potency in [11] was 61.1 µM (active); in [17] it was 68.6 µM (active); in the experiment with Aromatase (Homo sapiens), 30.6 µM (active). Besides, the Potency result in experiment [10], in experiment [16] and in [6] was “inactive” each time.
For `CC(C)(c1cc(Br)c(OCCO)c(Br)c1)c1cc(Br)c(OCCO)c(Br)c1`, the Potency in experiment [1] is 38 µM (active); in experiment [8], 13.4 µM (active); in [2], 16.8 µM (active); in [14] it was 17 µM (active); in experiment [11] it was 42.3 µM (active); in experiment [12], 47.5 µM (active). For the same compound, the Potency in experiment [13] is 9.47 µM (active). The outcome in experiment [18] was inactive. Further, the Potency entry in [10], in experiment [4] and in experiment [16] was “inactive” throughout.
Turning to `CC(C)OC(=O)c1cc(C(=O)OC(C)C)cc([N+](=O)[O-])c1`, the Potency result in [1], in experiment [9], in [13] and in experiment [4] was “inactive” each time. For the same compound, the Potency in experiment [2] is 55.8 µM (active).
`Nc1cc(Cl)c([N+](=O)[O-])cc1O`: the Potency result in experiment [1], in [9], in [13], in [4], in [15] and in experiment [5] was “inactive” each time. In addition, the Potency entry (in experiment [16]; in [19]; in [17]; in the experiment with Aromatase (Homo sapiens)) was “inactive” each time. Besides, in [12], the Potency was 60.6 µM (active).
Turning to `CN1[C@@H]2CC[C@@H]1CC(OC(=O)C(CO)c1ccccc1)C2` (some centres not stated), the Potency entry (in [1]; in experiment [9]; in experiment [3]; in experiment [5]; in experiment [6]; with Aromatase (Homo sapiens)) was “inactive” throughout.
`NCCCC(O)(P(=O)(O)O)P(=O)(O)O`: the Potency result in [1], in experiment [9], in experiment [3], in experiment [12], in experiment [4] and in experiment [5] was “inactive” in each case. Also, in experiment [6], the Potency entry is “inactive”.
Take `CC1CCCNC1` (configuration not stated): the Potency entry in [1], in experiment [13], in experiment [4], in experiment [15], in experiment [5] and in [16] was “inactive” in each case. Also, the Potency entry (in experiment [19]; in experiment [17]; in experiment [6]; with Aromatase (Homo sapiens)) was “inactive” each time.
Take `CCCCN(CCCC)CCC(O)c1cc2c(Cl)cc(Cl)cc2c2cc(C(F)(F)F)ccc12` (configuration not stated): the Potency entry in [1], in experiment [9], in experiment [3], in experiment [15], in experiment [5] and in experiment [16] was “inactive” in each case. Moreover, the Potency result (in experiment [19]; in [17]; in experiment [6]; in the experiment with Aromatase (Homo sapiens)) was “inactive” throughout. In addition, the Potency in experiment [2] was 10.1 µM (active).
As to `CCCCCCCCCCCC(=O)N(CC)CC`, the Potency entry (in experiment [1]; in [9]; in experiment [4]; in [5]; in [6]; in the experiment with Aromatase (Homo sapiens)) was “inactive” each time. The Potency in [8] is 30.6 µM (active).
As for `Cc1c(C)n(Cc2ccccc2)c2ccc(C(=O)OCCN(C)C)cc12`, the Potency result (in experiment [1]; in experiment [6]; with Aromatase (Homo sapiens)) was “inactive” each time. Besides, the Potency in experiment [8] was 3.76 µM (active); in [2], 6.68 µM (active); in [12] it was 7.5 µM (active).
On to `CCCCCCCC/C=C/CCCOC(C)=O`, for which the Potency entry in [1], in experiment [2], in [9], in experiment [3], in experiment [4] and in experiment [15] was “inactive” each time. The Potency result (in experiment [5]; in experiment [16]; in experiment [19]; in [17]; in [6]; in the experiment with Aromatase (Homo sapiens)) was “inactive” in each case.
In the case of `CC(CN(C)C)CN1c2ccccc2CCc2ccccc21` (configuration not stated), the Potency result in [1], in experiment [9], in experiment [4], in experiment [15], in experiment [5] and in [16] was “inactive” in each case. In addition, the Potency result in experiment [19] and in [17] was “inactive” each time. Moreover, the Potency in experiment [8] is 12.7 µM (active); in [12], 4.52 µM (active).
